# The list is not random: actives were taken first. Their share in the collection is about 3.6%.
# bCat KO growth = beta-catenin-lacking colon tumor cell growth suppression. HCT116 beta-catenin knockout viability, CellTiter-Glo, 60 h; stronger effect = lower value. viability, % at 10 µM. 1.5% of 140,000 active. AID 818;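 active = viability at or under a set limit, the compound median less 4 SD, cut at about 6% in these data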
# DAT uptake mod = human DAT dopamine uptake with cocaine, either direction; Q01959; LLC-PK1 hDAT cells, [14C]-dopamine uptake with cocaine IC80; actives deviate in either direction; B-score at 10 µM; 1.3% of 110,000 active; AID 449768;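 active = Z score or B-score, a plate-position-corrected score, falls beyond the plate's 99.7% confidence bounds, in either direction; inactive = both scores lie inside the 99.7% bounds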
# WT yeast gro inh = growth inhibition of WT yeast, mitochondrial fusion screen; AID 1362; 2.1% of 190,000 active; inhibition, % at 10 µM; mitochondrial fusion phenotypic screen, WT strain; in the data active = inhibition above about 58%; tested in S. cerevisiae
# HCT116 PTEN-null = PTEN-deleted cell growth suppression. viability, % at 10 µM. 1.2% of 140,000 active. HCT116 PTEN-null viability, CellTiter-Glo, 60 h; stronger effect = lower value;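 active = viability at or below a set limit, 4 SD under the median of all tested compounds, cut at about 3.7% in these data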;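 note: PTEN knockout HCT116 line with beta catenin targeted HCT116 as companion control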
# A number is an active result; – = inactive; · = no result shown.
SMILES,bCat KO growth,DAT uptake mod,WT yeast gro inh,HCT116 PTEN-null
COC(=O)Nc1ccccc1C(=O)N1CCCCC1,–,-2.7,–,–
Cc1[nH]c2ccccc2c1C(=O)COC(=O)c1c(-c2ccccc2Cl)noc1C,–,·,86.5,–
Cc1ccccc1CN1CCc2c(OCC(=O)N3CCCc4ccccc43)cccc2C1=O,–,·,62,–
Cc1cc(-c2cc(C(=O)NCc3ccccc3)on2)nc(NCC2CC2)n1,·,–,·,·
Cc1cc2nc(-c3ccc(SCC(=O)N4CCc5ccccc54)nc3)[nH]c2cc1C,0.8,–,–,1.0
CCN(CC)S(=O)(=O)c1ccc(C(=O)Nc2cccc(C)c2)cc1,–,–,·,–
Cn1c2c(c(=O)[nH]c1=O)C(c1cccc(O)c1)C1=C(N2)c2ccccc2C1=O (centres undefined),·,·,–,·
COc1cc2[nH]c(=O)n3nc(-c4ccccc4)nc3c2cc1OC,–,–,–,–
Cc1ccc(C(=O)C[n+]2cc(-c3ccc(C)cc3)n3c2CCCCC3)cc1,3.5,·,–,–
Cc1ccc(O)c(N=Nc2ccccc2)n1,·,–,·,·
CCOC(=O)c1c(NC(=O)c2ccccc2)sc2c(O)c(CN(CC)CC)ccc12,–,2.41,–,–
CN(C)N1C(N)=C(C#N)C(c2cccc3ccccc23)C2=C1CC(c1ccccc1)CC2=O (centres undefined),–,·,–,–
CCn1cc(C(=O)OCC(=O)OC2CC(C)CCC2C(C)C)c(=O)c2ccc(C)nc21 (centres undefined),–,–,70.5,–
CC1CCN(C(=O)c2cc3ccccc3c(=O)o2)CC1,–,·,–,–
O=C(CSc1nnc(-c2cccs2)o1)NCc1ccco1,·,·,–,·
COC(=O)C(C(=O)Nc1ccccc1C)C1CCCCCC1 (centres undefined),·,·,–,·
CCC(=O)c1ccc(N2CCOCC2)c(F)c1,–,–,–,–
Cc1ccc(-c2csc(NC(CO)c3nc4ccccc4n3CCOCCO)n2)cc1 (centres undefined),·,2.75,·,·
Cc1ccc(C)n1-c1ccc(-c2ccnc(N)n2)cc1,·,·,–,·
CC(=O)c1cccc(NC(=O)CN2C(=S)NC(C)(C)CC2C)c1 (centres undefined),·,·,–,·
O=C(NC1CCCCC1)C(c1cccnc1)N(C(=O)CCl)c1ccccc1Cl (centres undefined),–,·,–,–
CCCCCn1c(N2CCN(Cc3ccccc3)CC2)nc2c1c(=O)[nH]c(=O)n2C,–,3,–,–
CC1CCCN(c2ccc(C(=O)NCc3ccco3)cc2[N+](=O)[O-])C1 (centres undefined),–,·,–,–
CC1=NOC(=O)/C1=C\c1ccc(-c2cccc(Cl)c2)o1,1.1,–,–,3.7
COc1cccc(C(=O)Nc2cccc(-c3nnc(-c4ccco4)o3)c2)c1,5.0,–,–,–
SMILES,bCat KO growth,DAT uptake mod,WT yeast gro inh,HCT116 PTEN-null
COc1cccc(/C=N/Nc2cc(-n3nc(C)cc3-c3ccccc3)ncn2)c1O,3.8,·,–,3.5
S=c1[nH]nc(COc2ccccc2)n1/N=C/c1ccncc1,·,·,–,·
CCC(/C=C1\Sc2ccc(OC)cc2N1CC)=C\c1sc2ccc(OC)cc2[n+]1CCCS(=O)(=O)[O-],·,·,74.6,·
CCn1nnc(NC(=O)C(C)(c2ccccc2)c2ccccc2)n1,·,·,–,·
O=C(Nc1ccc(F)cc1)C(Sc1nc2ccccc2[nH]1)c1ccccc1 (centres undefined),2.7,·,–,2.6
COc1ccccc1-c1nnc(Nc2nc3c(OC)cccc3s2)o1,5.1,–,–,–
Cc1ccc(C(=O)C(c2ccccc2)N2Cc3ccccc3C2=N)cc1 (centres undefined),–,·,70,–
OCCCCNCc1ccc(OCc2ccc(Cl)cc2Cl)cc1,1.8,–,–,1.6
Cc1cc(C)c2nc(N3CCC(C(=O)NCCCN4CC(C)CC(C)C4)CC3)sc2c1 (centres undefined),·,·,69,·
O=C(NCc1ccc2c(c1)OCO2)c1ccc(CSCc2ccc(Cl)cc2)o1,–,·,59,–
O=C(Nc1ccc(N2CCN(c3ccccc3)CC2)c(F)c1)C1CC1,·,·,–,·
CN(C)CCNc1c(N)c(=O)oc2ccccc12,·,·,–,·
CC(=O)c1ccc(-c2ccccc2[C@H]2[C@H]3C=CC[C@@H](C)[C@@H]3C(=O)N2Cc2ccccc2)cc1,·,–,·,·
Cc1ccc(C)c(NC(=S)Nc2cccc3cnccc23)c1,·,·,62.5,·
COCc1cc(C)nc(N/N=C/c2ccc(-c3cc(C(=O)O)ccc3Cl)o2)c1C#N,·,·,–,·
FC(F)Sc1ccc(NC(=S)NCC2CCCCC2)cc1,–,–,78.5,–
Cc1cc(Nc2ccccc2)nn1C(=O)c1ccc(Br)cc1,–,–,–,–
O=C(Nc1nnc(C2CC2)s1)c1ccc(S(=O)(=O)c2ccccc2)cc1,–,–,–,–
O=C(c1ccc(Cl)c([N+](=O)[O-])c1)N1CCN(c2ccccn2)CC1,–,·,–,–
CCCC(=O)OCCNc1cc(Sc2nccn2C)c2nonc2c1[N+](=O)[O-],1.9,·,–,1.7
CC(=O)N1N=C(c2cccc(Cl)c2)OC1c1ccc(C(C)C)cc1 (centres undefined),–,–,78,–
COc1ccccc1-c1cc(C(F)(F)F)nc(S(=O)(=O)CCCC(=O)NC(C)C)n1,6.0,–,–,–

# Compound activity from PubChem BioAssay.
